The values below come from ChEMBL document CHEMBL3988442, “University of Dundee, Small-Polar-MMV Screening Library” (2021).

SMILES strings stand for the structures.

Experiment [1] concerns the target T1, Aspartate--tRNA(Asp/Asn) ligase (Mycobacterium tuberculosis (strain ATCC 25618 / H37Rv)) (UniProt P9WFW3). Also: in the data most compounds retested in dose-response had high values.
T1 sequence (whole entry): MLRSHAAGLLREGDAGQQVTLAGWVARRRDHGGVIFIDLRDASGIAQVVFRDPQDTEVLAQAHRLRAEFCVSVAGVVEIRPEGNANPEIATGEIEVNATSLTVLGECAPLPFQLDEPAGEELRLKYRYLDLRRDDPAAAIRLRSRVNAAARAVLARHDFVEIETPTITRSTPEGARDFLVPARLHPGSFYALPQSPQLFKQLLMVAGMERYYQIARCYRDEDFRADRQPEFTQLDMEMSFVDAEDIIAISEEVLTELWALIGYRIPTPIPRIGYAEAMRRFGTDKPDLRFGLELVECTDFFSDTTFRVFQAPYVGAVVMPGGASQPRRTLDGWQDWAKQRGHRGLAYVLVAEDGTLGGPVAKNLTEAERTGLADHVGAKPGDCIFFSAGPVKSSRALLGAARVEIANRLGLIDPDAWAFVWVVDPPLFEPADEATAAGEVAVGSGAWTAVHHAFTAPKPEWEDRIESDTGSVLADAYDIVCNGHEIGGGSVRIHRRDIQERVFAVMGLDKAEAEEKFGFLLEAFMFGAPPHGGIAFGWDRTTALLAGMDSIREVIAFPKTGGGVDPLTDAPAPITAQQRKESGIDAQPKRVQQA
The experiment in a line: Assay for Asp RNA synthetase-1 from Mycobacterium tuberculosis. Format: functional. Details: scale not given: direction of the effect not stated beside the values. Particulars: 30 µM.

For experiment [2], the target named is Shiga toxin 2 (Escherichia coli O157:H7) (UniProt P09385+P09386). The experiment in a line: E. coli 0.157:H7 Shiga Toxin SOP - stx2 screening assay. It is filed as functional. Also on record: scale not given: direction of the effect not stated beside the values. The following applies: 30 µM.

As for `CCCNC(=O)CNc1cc(C(=O)N2CCSCC2)ccc1C`, the Percent Effect in experiment [1] was -2.64%; in experiment [2], -9.17%.
Take `CCN(CC)Cc1cn2c(n1)CN(C(=O)c1cc(C)on1)CC2`: the results for the Percent Effect in experiment [1] and in experiment [2] were 3.22% and 2.01%, respectively.
For `Cc1cnn(CC2CN(CC(=O)Nc3nnc(C)s3)CCO2)c1` (stereo not given), the Percent Effect in experiment [1] was -4.68%; in experiment [2] it was 7.65%.
For the compound `O=C(c1ccco1)N1CCOCC2(CCN(C3CCOCC3)C2)C1` (stereo not given), the results for the Percent Effect in experiment [1] and in experiment [2] were 8.62% and -31.1%, respectively.
For `Cc1ccccc1CN1CCC(NCC2CNc3ccnn3C2)CC1` (stereo not given) the same measures were 0.127% and -38.1%.
The corresponding values for `CNC(=O)c1cc(S(=O)(=O)C(C)C)cs1` are -3.82% and -3.3%.
Regarding `CN(Cc1cccnc1)C1CC2(CCN(c3ccccn3)CC2)C1`, the figures for the Percent Effect in experiment [1] and in experiment [2] were 2.16% and -47.1%, respectively.
As to `O=C(C1=CCCCC1)N1CCC2(CC1)COC(COc1ccccn1)C2` (stereo not given), the Percent Effect in experiment [1] is 0.351%; in experiment [2], -19.1%.
`CCNC(=O)N1CCCC(c2noc(CC)n2)C1` (stereo not given): the values for the Percent Effect in experiment [1] and in experiment [2] were -2.74% and 17.9%, respectively.
As for `Cc1ncc(S(C)(=O)=O)c(C2CCCNC2)n1` (stereo not given), the Percent Effect is 0.276% in experiment [1] and -2.77% in experiment [2].
In the case of `COc1ccc(CCN2CCCC2Cn2nc(C)nc2C)cc1` (stereo not given), the Percent Effect in experiment [1] is -3.2%; in experiment [2] it was -22.5%.
As to `CC(C(=O)N1CCCN(Cc2ccc(C#N)cc2)CC1)n1ccnc1` (stereo not given), the Percent Effect in experiment [1] was -0.834%; in experiment [2], 29.9%.
On to `CCn1ccnc1CN1C[C@@H](CN2CCCC2)[C@@H](CO)C1`, for which the Percent Effect was -3.33% in experiment [1] and 6.48% in experiment [2].
Consider `CN1CCOC(CN(C(=O)Cc2ccccc2F)c2nccs2)C1` (stereo not given), for which the Percent Effect in experiment [1] is -1.89%; in experiment [2], -16%.
For `Cc1cnn(C2CCCN(C(=O)c3cnc4ccccc4n3)C2)c1` (stereo not given) the same measures were 9.11% and 25.1%.
For `CCn1ccnc1CN1CCN(Cc2ccccn2)CC1C` (stereo not given) the same measures were -1.39% and -13.6%.
`Cc1cn2c(n1)CCC(NC(=O)c1ccc(CS(C)(=O)=O)cc1)C2` (stereo not given): the Percent Effect is -0.233% in experiment [1] and -16.5% in experiment [2].
Regarding `Fc1ccc(CN2CC[C@H]3O[C@@H](COCC4CCOCC4)CC[C@H]32)cc1`, the Percent Effect in experiment [1] was 0.838%; in experiment [2] it was -14.5%.
The corresponding values for `Cc1cc(C)n(CC2CN(CCOc3cccc(F)c3)CCO2)n1` (stereo not given) are 3.93% and 36.7%.
For `CNC(=O)CCc1cc(C)nc(C2CCCN2)c1` (stereo not given) the same measures were 0.0149% and -4.41%.
For `Cc1nc(N2CCCC2)nc2c1CN(C(=O)N1CCOCC1)CC2`, the values for the Percent Effect in experiment [1] and in experiment [2] were 0.478% and -3.98%, respectively.
As to `CC(C)C(=O)N1CCN(C(=O)c2cc(C(C)C)on2)[C@H]2CS(=O)(=O)C[C@H]21`, the values for the Percent Effect in experiment [1] and in experiment [2] were -1.39% and -14.2%, respectively.
As for `Cc1ccc(-c2cc(CNC(=O)N3CCC(CO)CC3)on2)cc1`, the Percent Effect was 3.99% in experiment [1] and 16.1% in experiment [2].
For the compound `Cc1cc2c(cc1C(=O)N1CC[C@H](CO)[C@@H](O)C1)OCCO2`, the Percent Effect in experiment [1] was -0.915%; in experiment [2], 8.21%.
For `Cc1csc2ncc(-c3ccnc(N4CCCC[C@@H]4CO)n3)c(=O)n12`, the results for the Percent Effect in experiment [1] and in experiment [2] were -2.34% and -17.1%, respectively.
As for `CC(C)(C)c1ncc2c(n1)CN(C(=O)c1ccncc1)C2`, the Percent Effect in experiment [1] is 2.51%; in experiment [2] it was -10.4%.
With `O=C(Nc1cc(F)ccc1OCC1CCCO1)c1ccccn1` (stereo not given), the Percent Effect came out at 2.54% in experiment [1] and 37.1% in experiment [2].
Consider `CCc1nnc2n1CCN(C(=O)Cc1csc(-c3ccco3)n1)C2`, for which the Percent Effect in experiment [1] was -2.26%; in experiment [2], -3.06%.
For `Cc1ccsc1C(=O)NCCCn1nc2ccccn2c1=O`, the results for the Percent Effect in experiment [1] and in experiment [2] were 1.69% and 16.8%, respectively.
For `COCCN(C)C[C@@H]1CN(C(=O)c2ccoc2)C[C@@H]1CO`, the Percent Effect in experiment [1] is -4.07%; in experiment [2] it was 15.1%.
The corresponding values for `CCCN(C(=O)COC)c1nc2c(s1)CCc1c-2cnn1C` are -1.78% and -37.9%.
As to `CCC(C)[C@H](NC(=O)c1cc(Br)ccc1-n1cnnn1)C(=O)OC` (stereo not given in full), the Percent Effect in experiment [1] is -2%; in experiment [2] it was -22.1%.
For `Cc1nn(C)c(N2CCOCC2)c1CNC1CCN(C(C)(C)C)CC1`, the Percent Effect in experiment [1] is -0.171%; in experiment [2], 1.07%.
Regarding `CC1(C(=O)N2CCOCC2)CN(Cc2ccccn2)CCO1` (stereo not given), the figures for the Percent Effect in experiment [1] and in experiment [2] were 8.77% and -6.1%, respectively.
For the compound `Fc1ccc(CNCC2OCCc3cn(CC4CC4)nc32)cc1` (stereo not given), the Percent Effect in experiment [1] is -2.61%; in experiment [2] it was -6.8%.
With `COCCNS(=O)(=O)c1ccc2c(c1)CCN(C(=O)c1cncn1C)C2`, the Percent Effect was 0.891% in experiment [1] and -23.1% in experiment [2].
`Cc1ccccc1OCCC(=O)N1CCCC(n2cncn2)C1` (stereo not given): the Percent Effect is -3.32% in experiment [1] and 2.85% in experiment [2].
For `Cc1cccc(OCCNC(=O)CN2CCCC2Cn2cccn2)c1` (stereo not given) the same measures were -1.71% and -0.164%.
Consider `c1ccc(-c2noc(CN3CCc4cncnc4C3)n2)nc1`, for which the results for the Percent Effect in experiment [1] and in experiment [2] were 2.21% and -24.6%, respectively.
For `CNC(=O)C1CCN(C(=O)CCn2cccn2)CC1`, the Percent Effect came out at 6.32% in experiment [1] and 26% in experiment [2].
Consider `Fc1ccc(CN2CCO[C@H]3[C@H](OCC4CC4)CC[C@@H]32)cc1`, for which the values for the Percent Effect in experiment [1] and in experiment [2] were -1.08% and 3.83%, respectively.
`CCOC(=O)N1CCN(Cc2ccc(OCc3nccn3C)cc2)CC1`: the Percent Effect in experiment [1] is -4.7%; in experiment [2], -21.9%.
On to `CCN(Cc1ccc2c(c1)OCCO2)C(=O)NCc1nc(C)cs1`, for which the Percent Effect in experiment [1] was -0.519%; in experiment [2] it was 28.5%.
Turning to `Cc1cnn(CC2CCCN2C(=O)c2cc3ccccc3[nH]2)c1` (stereo not given), the results for the Percent Effect in experiment [1] and in experiment [2] were 1.27% and 14.6%, respectively.
Regarding `CC(C)c1nc(C2CCCN2CCc2ccncc2)no1` (stereo not given), the Percent Effect in experiment [1] is 1.61%; in experiment [2] it was -7.28%.
On to `COc1cc(CNC(=O)CNc2cc(Cl)ccc2OC)ccn1`, for which the Percent Effect was found to be 3.88% in experiment [1] and 20.6% in experiment [2].
In the case of `Cc1cn2nc(N3CCCN(Cc4noc(C)n4)CC3)sc2n1`, the Percent Effect in experiment [1] was -1.65%; in experiment [2] it was 0.184%.
Regarding `Cc1noc(C)c1C(=O)NCC(C)N(C)C` (stereo not given), the Percent Effect in experiment [1] is 1.84%; in experiment [2], 30.6%.
For the compound `CC1CCCN(CCNC(=O)c2cncnc2C(C)C)C1` (stereo not given), the Percent Effect in experiment [1] was 0.418%; in experiment [2], -17.1%.
For the compound `O=C(O)c1nnn(Cc2cccc(C(F)(F)F)c2)c1-c1cccnc1`, the Percent Effect in experiment [1] is -1.36%; in experiment [2], -46.6%.
